Screening data deposited in PubChem BioAssay by National Center for Advancing Translational Sciences (NCATS).
TDP1 inh: qHTS Assay for Inhibitors of Tyrosyl-DNA Phosphodiesterase (TDP1); Potency, µM (top dose mostly 130 µM), without a hit: top-dose activity change, negative = inhibition, actives largely listed as inhibitors; AID 485290, 2010; hit rate 0.28% among 350,000; Tyrosyl-DNA phosphodiesterase 1 (Homo sapiens), Q9NUW8; recombinant TDP1, AlphaScreen DNA substrate cleavage; note: nearly all actives have a fitted effect of over 40% in size
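Here, a 5' biotin and 3' phosphotyrosine-FITC DNA oligonucleotide reports Tdp1 activity: intact substrate bridges AlphaScreen beads, while cleavage leaves a 3' phosphate and drops signal. All incubations at room temperature.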
Gal4-VP16 FLuc: VP16 counterscreen qHTS for inhibitors of ROR gamma transcriptional activity; Potency, µM (series often up to 53.6 µM), for the others: at the top dose activity, negative = inhibition, actives largely listed as inhibitors; hit rate 3.5% among 310,000; Drosophila S2 Gal4-VP16 UAS-luciferase, luminescence, 20 h; AID 2546, 2010;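 note: Gal4-VP16 expression switched on by copper sulfate through the metallothionein promoter; nearly all actives have a fitted effect of over 50% in size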
DT40 TDP1 CPT: qHTS for Inhibitors of human tyrosyl-DNA phosphodiesterase 1 (TDP1): qHTS in cells in presence of CPT; chicken DT40 Tdp1-/-;hTDP1 cells + 20 nM CPT, ATP luminescence, 48 h; Potency, µM (doses to about 46.2 µM), without a hit: at the highest dose activity change, negative = growth inhibition, hits mostly inhibitors; hit rate 12% among 420,000; AID 686979, 2013; note: nearly all actives have a fitted effect of over 55% in size
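Cell growth measured by CellTiter-Glo luminescence after a minimum 48 h, 37 C compound exposure with 20 nM CPT in Tdp1-knockout DT40 cells stably expressing hTDP1, seeded 400/well; qHTS titration format.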
DT40 TDP1 no CPT: qHTS for Inhibitors of human tyrosyl-DNA phosphodiesterase 1 (TDP1): qHTS in cells in absence of CPT; DT40 Tdp1-/- hTDP1 cells, no CPT, ATP luminescence, 48 h; Potency, µM (top dose mostly 46.2 µM), for the others: at the highest dose activity change, negative = growth inhibition, usual class: inhibitors; hit rate 15% among 420,000; note: nearly all actives have a fitted effect of over 55% in size
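Luminescent ATP content (CellTiter-Glo) served as the growth readout. Knockout chicken DT40 cells expressing human TDP1 were exposed to compounds without camptothecin for a minimum 48 hr at 37 °C.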
RORgamma inh: qHTS for inhibitors of ROR gamma transcriptional activity; hit rate 5.4% among 310,000; Potency, µM (doses to about 53.6 µM), for the others: at the highest dose activity change, negative = inhibition, actives largely listed as inhibitors; AID 2551, 2010; Drosophila S2 Gal4-RORgamma UAS-luciferase reporter, 20 h; Nuclear receptor ROR-gamma (Mus musculus), P51450; note: nearly all actives have a fitted effect of over 60% in size
Target sequence (P51450 whole entry, looked up, the tested form may be a part): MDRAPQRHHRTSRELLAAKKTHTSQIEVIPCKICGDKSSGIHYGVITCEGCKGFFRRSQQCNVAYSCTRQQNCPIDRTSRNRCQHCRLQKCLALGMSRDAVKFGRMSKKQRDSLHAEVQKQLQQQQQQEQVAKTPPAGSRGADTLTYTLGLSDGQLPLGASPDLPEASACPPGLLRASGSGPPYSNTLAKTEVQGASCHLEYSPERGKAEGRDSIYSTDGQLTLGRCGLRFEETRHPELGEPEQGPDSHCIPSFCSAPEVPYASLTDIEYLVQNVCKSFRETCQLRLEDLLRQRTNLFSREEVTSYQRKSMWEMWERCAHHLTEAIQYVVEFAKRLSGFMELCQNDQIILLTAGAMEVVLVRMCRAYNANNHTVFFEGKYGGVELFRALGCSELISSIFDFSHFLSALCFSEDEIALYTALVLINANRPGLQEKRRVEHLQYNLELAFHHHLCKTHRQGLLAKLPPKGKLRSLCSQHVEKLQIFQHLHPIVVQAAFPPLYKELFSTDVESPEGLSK
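Stable Schneider cell line, Gal4 DNA-binding domain fused to ROR gamma, UAS-luciferase. Cmpd 1 hr RT → CuSO4 700 uM final → 20 hr RT → luciferase reagent 10 min → luminescence.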
Numbers without * were called inactive; u = inconclusive; x = no result shown; [ ] = another dose, or the depositor's remark. Compounds with a hit are over-represented: about 19% of the library has one in this group of screens. Calls come from the whole dose curve; as a rule, active = well fitted curve in the direction sought with a large enough effect; inconclusive = small, poorly fitted or top-dose-only effect, or another doubt; inactive = no such curve, though single readings can be large; an effect the other way counts as inactive or inconclusive. % is set by controls: 0 for no effect and ±100 for the full control effect; potency is the fitted concentration of half-maximal effect.

SMILES	TDP1 inh	Gal4-VP16 FLuc	DT40 TDP1 CPT	DT40 TDP1 no CPT	RORgamma inh
CC(=O)N(C)c1ccc(NC(=O)Nc2ccc(Cl)cc2)cc1	x	x	u	18µM*	x
CSc1ccc(Cn2c(C)c(C(=O)NCc3cccc(C)c3)sc2=O)cc1	x	x	23µM*	u	x
c1csc(-c2cnc3n2CCCC3)c1	4%	1%	-16%	-26%	u
Cc1ccc(S(=O)(=O)NCCCCCC(=O)Nc2ccccn2)cc1	4%	3%	-18%	-10%	24%
CC1Cc2ccccc2N1C(=O)c1cc2sccc2n1Cc1ccc(F)cc1 (configuration not stated)	0%	-18%	u	16µM*	8%
CC1CN(C(=O)COC(=O)c2ccc(N)c([N+](=O)[O-])c2)CC(C)O1 (configuration not stated)	0%	-8%	2%	4%	16%
COc1ccc(C2C(C(=O)O)c3ccccc3C(=O)N2C)cc1Br (configuration not stated)	-3%	3%	2%	-14%	40%
Cc1nc2c(c(C)nn2-c2ccccc2)c(C)c1CCC(=O)NCc1ccccc1	0%	x	u	u	x
COC(=O)c1ccc2c(=O)n(CCN3CCOCC3)c(SCC(=O)Nc3ccccc3Cl)nc2c1	1%	-12%	u	u	6%
COc1ccc(Cl)cc1NC(=O)Cn1c(=O)c(-c2ccccc2NC(C)=O)nc2ccccc21	9%	x	13µM*	15µM*	x
CCOC(=O)Cc1csc(NC(=O)Nc2ccc(OC(F)(F)F)cc2)n1	1%	-11%	u	18µM*	34%
O=C(CCCNC(=O)c1ccc(Cl)cc1)Nc1cccc(S(=O)(=O)N2CCCCC2)c1	2%	x	u	u	x
O=C(/C=C\c1ccco1)Nc1cc([N+](=O)[O-])ccc1F	1%	-14%	2.1µM*	1.6µM*	23%
CC(=O)N1CCOc2cc(S(=O)(=O)Nc3cccc(C(F)(F)F)c3)c(Cl)cc21	11µM*	x	u	u	x
COc1ccc2[nH]cc(CCNc3ccnc(-c4cccc(C#N)c4)n3)c2c1	x	1%	u	u	u
CN(C(=O)CSc1nnc(-c2ccc(Cl)cc2)n1CC1CCCO1)C1CCS(=O)(=O)C1 (configuration not stated)	2%	-6%	-4%	-4%	-42%
CCCC[C@@H]1C[C@H]1C(NC(=O)c1ccco1)c1ccccc1 (some centres not stated)	6%	13%	x	x	7%
CC(=O)Oc1cc2c(C(=O)NCCCN3CCOCC3)c(C)oc2c2ccccc12	6%	-12%	15µM*	21µM*	u
COC(=O)c1ccc2c(=O)n(-c3ccccc3)c(=S)[nH]c2c1	2%	u	-7%	0%	1.8µM*
COc1ccc(C2C(C(=O)Nc3ccc(C)cc3C)=C(C)Nc3nc(SCc4cccc(C)c4)nn32)c(OC)c1 (configuration not stated)	5%	x	u	-11%	x
Cn1ncc2c(O/N=C(\N)c3ccc(C(F)(F)F)cc3)ncnc21	4%	u	6.5µM*	5.2µM*	-43%
O=C(NCCCN1CCOCC1)c1ccc(Sc2cccc(Cl)c2)c([N+](=O)[O-])c1	4%	-8%	u	21µM*	-7%
COc1ccc([N+](=O)[O-])cc1NC(=O)COC(=O)Cc1cc(OC)c(OC)c(OC)c1	0%	-21%	6%	-24%	0%
COc1ccc(S(=O)(=O)N(C)c2ccc(C(=O)N3CCCCC3)cc2)cc1	4%[56.1 µM]	-20%	u	15µM*	u
COc1ccc(C2C(C(=O)Nc3ccccn3)=C(C)Nc3ncnn32)c(OC)c1 (configuration not stated)	-1%	2%	3%	-5%	-13%
Cc1ccc(-c2nnc(SCC(=O)NC3CCCC3)nc2-c2ccc(C)cc2)cc1	0%	x	18µM*	13µM*	x
O=C(N/N=C/c1ccc2c(c1)OCO2)c1cc(-c2ccccc2)nc2ccccc12	1%	u	21µM*	10µM*	u
COc1ccc(CCNC(=S)NCCc2ccc(OC)c(OC)c2)cc1OC	7%	-4%	u	u	-25%
